# Source: PubChem (National Center for Advancing Translational Sciences (NCATS))
# GBA mod: Glucocerebrosidase | Lysosomal acid glucosylceramidase (Homo sapiens), P04062 | purified enzyme, resorufin glucoside fluorescence (screen aimed at inhibitors), 20 min | Potency, µM | actives 1.1% (n = 48,000) | AID 360, 2006; in the data active = potency below about 15 µM;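 also: the screen sought inhibitors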
# Target sequence (P04062 whole entry, looked up): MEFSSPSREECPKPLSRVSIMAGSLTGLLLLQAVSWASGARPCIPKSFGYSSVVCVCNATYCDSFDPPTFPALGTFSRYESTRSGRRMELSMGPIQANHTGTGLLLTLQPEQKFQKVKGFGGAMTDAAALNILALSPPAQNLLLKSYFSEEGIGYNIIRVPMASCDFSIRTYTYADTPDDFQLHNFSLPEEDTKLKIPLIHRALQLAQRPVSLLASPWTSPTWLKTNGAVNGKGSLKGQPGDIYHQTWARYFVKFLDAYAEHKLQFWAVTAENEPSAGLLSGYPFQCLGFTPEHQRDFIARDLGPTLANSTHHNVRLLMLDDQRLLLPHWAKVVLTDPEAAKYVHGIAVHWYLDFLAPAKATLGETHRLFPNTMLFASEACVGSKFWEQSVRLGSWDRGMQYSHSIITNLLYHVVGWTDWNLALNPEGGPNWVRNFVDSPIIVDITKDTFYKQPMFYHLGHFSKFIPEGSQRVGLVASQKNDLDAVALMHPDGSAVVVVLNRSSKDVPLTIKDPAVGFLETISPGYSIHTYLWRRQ
#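 Compounds titrated against 0.2 nM normal enzyme, 30 uM resorufin beta-D-glucopyranoside substrate, citrate/phosphate buffer with taurocholate and tween-20, pH 5.9. Reaction ran 20 min at room temperature; fluorescence (Ex 548/Em 600) gave AC50.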
# The depositor's hits bear a star; i = inactive. The sample as a whole holds a higher share of hits than the screen did. Potency is read from the fitted curve at half-maximal effect.
SMILES,GBA mod
Cc1ccc(CN2C(=O)CCC2C(=O)NCCN2CCN(c3cccc(Cl)c3)CC2)cc1 (centres undefined),>77
CCCC(=O)Nc1ccc(N2CCOCC2)cc1,>77
CCCc1[nH]n(-c2nc3ccccc3s2)c(=O)c1C=NCC1CCCO1 (centres undefined),13*
N#CCCCCN1c2cccc3cccc(c23)S1(=O)=O,>77
O=C1CN(C(=O)c2ccco2)C(c2ccc(F)cc2)c2cc(Cl)ccc2N1 (centres undefined),>77
CCOC(=O)C1CCCN(C(=O)CCC(=O)Nc2ccc3nc(N4CCOCC4)cc(C)c3c2)C1 (centres undefined),2.6*
N#Cc1cccc(-n2nnnc2-c2ccc3c(c2)OCO3)c1,>77
CCn1c(CSc2nnc(-c3ccc4c(c3)OCO4)o2)nc2cc(S(=O)(=O)N(C)C)ccc21,>77
O=C(NCCO)c1nc(NCCO)c2ccccc2n1,>77
Nc1nc(-c2cccnc2)nn1C(=O)c1ccco1,>77
O=c1c2c(nc3nc(COc4ccccc4)[nH]n13)CCC2,>77
CC(NC(=O)c1ccnc(C(C)(C)C)c1)c1ccccc1 (centres undefined),>77
O=c1c2c(nc3nc(SCc4ccccc4)[nH]n13)CCC2,>77
O=C(NCc1cccnc1)c1ccc(COc2ccccc2Br)o1,>77
CCCOC(=O)C1[C@H]2C(=O)N(CCCOC)C[C@]23C=C[C@H]1O3 (some centres undefined),>77
CCCCCNC(CC(=O)Nc1ccc(OC)cc1)C(=O)O (centres undefined),>77
O=C(O)c1ccc(CSc2nc3ccccc3o2)cc1,>77
Cc1nnc(NC(=O)c2ccccc2F)s1,7.9*
COc1ccc(N2CCCn3c2nc2c3c(=O)n(CCc3ccccc3)c(=O)n2C)cc1,12*
CC(C)(O)c1cn(-c2nonc2N)nn1,>77
CN(C)S(=O)(=O)c1cccc(CSc2cccc[n+]2[O-])c1,>77
CCCOc1cc(C)c(S(=O)(=O)n2ccc(C)n2)cc1C,>77
CCCCOC(=O)CSc1nc(N)c(C#N)c(-c2ccc(OCC)cc2)c1C#N,>77
Cc1ccc(N2CCn3c2nc2c3c(=O)n(CCc3ccccc3)c(=O)n2C)cc1,>77
CCOC(=O)c1oc2cccc(OCC(O)CNC(C)C)c2c1C (centres undefined),>77
SMILES,GBA mod
CCCn1nnc(NC(=O)COc2ccc(C3CCCCC3)cc2)n1,>77
CCSc1ccccc1C(=O)NCc1ccc2c(c1)OCO2,>77
O=S(=O)(c1ccc(NC2CCCCC2)cc1)N1CCOCC1,>77
CC(=O)N1CCN(c2ccc(NC(=O)c3ccc4c(c3)OCO4)cc2)CC1,i
CCn1c(N)c(C(=O)NCCCOC)sc1=S,>77
COc1cccc(NC(=O)N(CCCN2CCOCC2)C(C)c2cc3cccc(OC)c3o2)c1 (centres undefined),9.6*
CC(C)Cn1c(=O)c2c(nc3n2CCCN3CCc2ccccc2)n(C)c1=O,>15
Cc1ccc(C(=O)Cn2c(NCCO)nc3ccccc32)cc1,14*
c1nc(NCCN2CCOCC2)c2sc3nc(N4CCOCC4)c4c(c3c2n1)CCC4,>77
C=CCOC(=O)C(C#N)c1nc2ccccc2nc1N1CCCC1 (centres undefined),>77
O=C(Nc1ccc(OC(=O)c2ccncc2)cc1)c1ccncc1,1.9*
O=C(Cn1nnc(-c2ccccc2F)n1)Nc1ccc2c(c1)OCO2,>77
Cc1ccc(C2C3CSCC=C3C(C#N)=C(N)C2(C#N)C#N)cc1 (centres undefined),12*
COC(=O)c1sccc1NC(=O)Cn1cnc2c1c(=O)n(C)c(=O)n2C,>77
COc1cc(-c2nnc3sc(-c4cccnc4)nn23)cc(OC)c1OC,>77
Cc1nnc(NC(=O)c2sc3ccccc3c2Cl)s1,15*
CCCCOc1ccc(-c2c(C#N)c(N)nc(SCC(N)=O)c2C#N)cc1,8.8*
Cc1[nH]n2c(=O)cc(C(C)C)nc2c1-c1ccccc1,>77
Cc1ccc(NC(=O)c2ccc(NS(=O)(=O)c3c(C)noc3C)cc2)cc1C,11*
Cc1ccc2cc(C(c3nnnn3C(C)(C)C)N3CCCC3)c(=O)[nH]c2c1C (centres undefined),>77
COc1c2c(nc3occc13)C(CCC(C)(C)O)(OC)C(O)CC2 (centres undefined),>77
COC(=O)c1ccc2c(=O)n(CCCN3CCCC3=O)c(=S)[nH]c2c1,>77
c1ccc2sc(N3CCN(Cc4nnnn4CC4CCCO4)CC3)nc2c1 (centres undefined),>77
CCC(C)NC(=O)CSC1=Nc2ccccc2C2=NC(CC(=O)NCc3ccccc3)C(=O)N12 (centres undefined),>77
Cc1nnc(NC(=O)C2(c3ccccc3)CCOCC2)s1,>77
SMILES,GBA mod
O=C(COc1cc(Cl)c(Cl)cc1Cl)NCCN1CCOCC1,>77
CCOc1ccc(NC(=O)c2ccncc2)cc1,i
O=c1c(-c2ccccc2)[n+]([O-])c2ccccc2n1O,>77
CCOC(=O)C1CCCN(C(=O)CSc2nccn2C)C1 (centres undefined),>77
Oc1ccc(C(=S)N2CCCCC2)cc1Cl,>77
O=C(Nc1c(C(=O)N2CCOCC2)cnn1-c1ccccc1)c1ccco1,>77
CCOC(=O)C1CCCN(CCC(=O)Nc2ccc(F)c(F)c2)C1 (centres undefined),>77
Cc1[nH]n2c(=O)c(C#N)c(-c3ccccc3)nc2c1-c1ccccc1,>77
CC(=O)Nc1ccc(C(=O)NC2CCCC2)cc1,>77
CC1CCN(c2nc3c(c(=O)[nH]c(=O)n3C)n2CCSc2nc3ccccc3o2)CC1,>77
Cc1ccsc1/C=N/n1cnc2sc(C)c(C)c2c1=O,>77
c1ccc(-c2nnc(-c3cccc(-c4nnc(-c5ccccc5)o4)c3)o2)cc1,>77
CC(=O)N1CCCc2cc(S(=O)(=O)N3CCN(c4ccccn4)CC3)ccc21,>77
CC1(C)CC(n2c(=S)[nH]c3ccccc3c2=O)CCO1 (centres undefined),i
COc1ccc(C2c3c(-c4cc(Cl)c(C)cc4O)n[nH]c3C(=O)N2Cc2cccnc2)cc1OC (centres undefined),>77
COCCCNC(=O)C1CCCN(C(=O)Nc2ccc(OC)cc2)C1 (centres undefined),>77
COc1ccc(N2CCN(Cc3cc(=O)oc4c3ccc3ccccc34)CC2)cc1,3.3*
C=CCn1c(SCC(=O)c2ccc(OC)cc2)nnc1C(C)NC(=O)c1cccs1 (centres undefined),>77
O=C(Oc1ccc2c(c1)OCO2)c1ccncc1,>77
Cn1c(=O)c2cn(Cc3ccc(Cl)cc3)cc2n(C)c1=O,>77
O=C(Cc1cn2ccsc2n1)Nc1nc2c(s1)CCCC2,>77
Cc1ccc(C)c(N(C(=O)Cn2nnc(-c3cccs3)n2)C(C(=O)NC2CC2)c2ccc(C)o2)c1 (centres undefined),12*
COc1ccccc1OCc1ccc(C(=O)NC(C)(C)C)o1,>77
Cc1cc(C)n2nc(SCc3cc(=O)n4c(C)cccc4n3)nc2n1,>77
Cc1ccc(S(=O)(=O)N2CCCCC2)cc1C(=O)c1nccn1C,10*
c1ccc(-c2nc3cc(Oc4ccc5oc(-c6ccccn6)nc5c4)ccc3o2)nc1,>77
CCN1CCN(c2cc(C)c3cc(NC(=O)c4ccc(Br)o4)ccc3n2)CC1,5.1*
COc1cc2c(=O)nc3n(c2cc1OC)C(c1ccccc1)N=C(N)N3 (centres undefined),i
COC(=O)c1cc(CSc2nnc(NC3CCCCC3)s2)oc1C,>77
